Assay [1] is described as follows: small molecules captured by biotinylated probe aFSTL3 – biochemical, small-molecule microarray, fluorescence 635/667, stem cell growth factor project, primary screen (AID 1064).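 Also: measures binding of the biotinylated anti-FSTL3 antibody to printed compounds.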 Conditions: higher = more signal.
The nature of assay [2]: binders from COS7 lysate, DM2A8 probe, primary screen, torsin A project, cell lysate, small-molecule microarray, fluorescence 635/667 (AID 1065). Conditions: higher = more signal, COS7 lysate expressing mutant human TOR1A.
Assay [3] is described as follows: small molecules captured by biotinylated probe aFGF2 – biochemical, small-molecule microarray, fluorescence 635/667, stem cell growth factor project, primary screen (AID 1067).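 Also: measures binding of biotinylated aFGF2 protein to printed compounds on slides; z-score merges feature fluorescence and signal-to-noise across triplicate slides.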 To be noted: higher = more signal.
A short description of assay [4]: small molecules captured by biotinylated probe aFGF10 – biochemical, small-molecule microarray, fluorescence 635/667, stem cell growth factor project, primary screen (AID 1071).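 Also: score merges 667 nm spot intensity and signal to noise from triplicate slides.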 To be noted: higher = more signal.
Assay [5] addresses Neurogenic locus notch homolog protein 2 (Homo sapiens) (UniProt Q04721). The experiment in a line: small molecules binding Notch2 protein – biochemical, small-molecule microarray, 635 nm fluorescence, stem cell growth factors, primary screen (AID 1073). To be noted: higher = more signal.
Assay [6] addresses Pro-neuregulin-1, membrane-bound isoform (Homo sapiens) (UniProt Q02297). The assay is described as follows: small molecules binding neuregulin-1 protein – biochemical, small-molecule microarray, fluorescence 635/667, psychiatric disease protein project, primary screen (AID 1075).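 Also: score combines 667 nm spot fluorescence with signal to noise.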 Conditions: NRG1 binding, 635 nm fluorescence, higher = more signal.
Assay [7] relates to Neuregulin-1 EGF-like domain. The experiment in a line: small molecules binding NRG1 EGF domain – biochemical, small-molecule microarray, 635 nm fluorescence, primary screen (AID 1081).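 Also: binding of the protein to compounds printed on small-molecule microarray slides.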 Conditions: higher = more signal.
Assay [8] is described as follows: FRG1 expression reporter modulators in myotubes – cell-based, C2C12 myotubes, firefly/Renilla luciferase, luminescence, FRG1 inhibition for FSHD, primary screen (AID 1084). Conditions: FRG1 promoter luciferase, higher = more signal, called active from +8 up or from −8 down.
A short description of assay [9]: small molecules captured by biotinylated probe aFST – biochemical, small-molecule microarray, fluorescence 635/667, stem cell growth factor project, primary screen (AID 1086).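 Also: score merges 667 nm fluorescence with signal-to-noise of each printed compound spot.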 To be noted: higher = more signal.
Assay [10] in a line: binders of probe aHhip on microarray, primary screen, stem cell growth factor project, biochemical, small-molecule microarray, fluorescence 635/667 (AID 1087).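 Also: score merges spot fluorescence at 667nm with spot signal to noise ratio.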 Conditions: higher = more signal.
Assay [11] concerns PRMT1 (protein arginine N-methyltransferase 1). The assay is described as follows: small molecules binding arginine methyltransferase PRMT1 – biochemical, small-molecule microarray, 635 nm fluorescence, primary screen (AID 1088).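 Also: binding of Prmt1 protein to compounds spotted on small-molecule microarray slides.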 Conditions: higher = more signal.
Assay [12] in a line: growth effects on S. cerevisiae YJM789 – YJM789 clinical isolate, OD600, 24 h, basal, primary screen (AID 1089).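 Also: growth of clinical yeast isolate S. cerevisiae YJM 789 seeded 1000 cells per well; test concentration not given here.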 Conditions: higher = more signal, called active from +8 up or from −8 down.
A short description of assay [13]: S. pombe growth modifiers, basal conditions – strain 972, OD600, 24 h, no modulator, primary screen (AID 1090).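 Also: basal condition with compound alone and no growth modifier present; test concentration not given here.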 Conditions: S. pombe 972 growth, higher = more signal, called active from +8 up or from −8 down.
A short description of assay [14]: budding yeast growth modifiers under rapamycin – strain BY4716, OD600, 96 h, primary screen (AID 1091). Also: test concentration not given here. Conditions: S. cerevisiae BY4716 + rapamycin, higher = more signal, called active from +8 up or from −8 down.
The target in assay [15] is Torsin-1A-interacting protein 2 (Homo sapiens) (UniProt Q8NFQ8). The assay is described as follows: small molecules binding lysate-expressed LULL1 – cell lysate, human LULL1 lysate, 635/667 nm fluorescence, primary screen (AID 1092).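 Also: probe is lysate of COS7 cells overexpressing human LULL1; score merges per-feature 667 nm fluorescence with signal-to-noise.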 To be noted: small-molecule microarray, hLULL1 lysate binding, 635 nm fluorescence; higher = more signal.
Torsin-1A-interacting protein 2 (Homo sapiens), sequence (Q8NFQ8 whole entry, looked up): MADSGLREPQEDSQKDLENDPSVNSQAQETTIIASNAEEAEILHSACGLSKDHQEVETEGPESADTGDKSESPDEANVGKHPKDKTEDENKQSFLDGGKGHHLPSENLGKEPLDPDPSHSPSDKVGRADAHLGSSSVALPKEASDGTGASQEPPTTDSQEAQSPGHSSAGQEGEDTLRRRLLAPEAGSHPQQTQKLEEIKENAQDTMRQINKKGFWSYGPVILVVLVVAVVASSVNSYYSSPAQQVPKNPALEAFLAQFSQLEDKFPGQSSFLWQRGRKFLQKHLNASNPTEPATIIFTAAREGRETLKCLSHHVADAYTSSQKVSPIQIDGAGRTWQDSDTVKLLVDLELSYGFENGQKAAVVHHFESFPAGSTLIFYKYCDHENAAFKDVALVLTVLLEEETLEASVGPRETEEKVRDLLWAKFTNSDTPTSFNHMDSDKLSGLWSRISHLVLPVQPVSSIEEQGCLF
Assay [16] can be described thus: optical density change of DRC41 E. coli – strain DRC41, OD650, 24 h, E. coli filamentation project, primary screen (AID 1093).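 Also: MC1000 strain lacking acrAB efflux and sulA so SOS filamentation is blocked; test concentration not given here.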 To be noted: E. coli DRC41 growth, higher = more signal, called active from +8 up or from −8 down.
The nature of assay [17]: probe aLefty2 binding to arrayed compounds – biochemical, biotinylated probe, 635/667 nm fluorescence, primary screen (AID 1094).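 Also: score merges spot fluorescence near 667 nm with spot signal-to-noise ratio.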 To be noted: small-molecule microarray, higher = more signal.
The test system of assay [18] is Noggin (protein binding on small-molecule microarray). The assay is described as follows: small molecules binding Noggin protein – biochemical, 635/667 nm fluorescence, primary screen (AID 1095).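 Also: score merges 667 nm feature fluorescence with signal to noise over triplicate slides.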 Conditions: 635 nm fluorescence, higher = more signal.
In assay [19] the target is Neurogenic locus notch homolog protein 3 (Homo sapiens) (UniProt Q9UM47). The assay is described as follows: small molecules binding NOTCH3 protein – biochemical, 635/667 nm fluorescence, primary screen (AID 1096). To be noted: small-molecule microarray, 635 nm fluorescence, higher = more signal.
Neurogenic locus notch homolog protein 3 (Homo sapiens), sequence (Q9UM47 whole entry, looked up): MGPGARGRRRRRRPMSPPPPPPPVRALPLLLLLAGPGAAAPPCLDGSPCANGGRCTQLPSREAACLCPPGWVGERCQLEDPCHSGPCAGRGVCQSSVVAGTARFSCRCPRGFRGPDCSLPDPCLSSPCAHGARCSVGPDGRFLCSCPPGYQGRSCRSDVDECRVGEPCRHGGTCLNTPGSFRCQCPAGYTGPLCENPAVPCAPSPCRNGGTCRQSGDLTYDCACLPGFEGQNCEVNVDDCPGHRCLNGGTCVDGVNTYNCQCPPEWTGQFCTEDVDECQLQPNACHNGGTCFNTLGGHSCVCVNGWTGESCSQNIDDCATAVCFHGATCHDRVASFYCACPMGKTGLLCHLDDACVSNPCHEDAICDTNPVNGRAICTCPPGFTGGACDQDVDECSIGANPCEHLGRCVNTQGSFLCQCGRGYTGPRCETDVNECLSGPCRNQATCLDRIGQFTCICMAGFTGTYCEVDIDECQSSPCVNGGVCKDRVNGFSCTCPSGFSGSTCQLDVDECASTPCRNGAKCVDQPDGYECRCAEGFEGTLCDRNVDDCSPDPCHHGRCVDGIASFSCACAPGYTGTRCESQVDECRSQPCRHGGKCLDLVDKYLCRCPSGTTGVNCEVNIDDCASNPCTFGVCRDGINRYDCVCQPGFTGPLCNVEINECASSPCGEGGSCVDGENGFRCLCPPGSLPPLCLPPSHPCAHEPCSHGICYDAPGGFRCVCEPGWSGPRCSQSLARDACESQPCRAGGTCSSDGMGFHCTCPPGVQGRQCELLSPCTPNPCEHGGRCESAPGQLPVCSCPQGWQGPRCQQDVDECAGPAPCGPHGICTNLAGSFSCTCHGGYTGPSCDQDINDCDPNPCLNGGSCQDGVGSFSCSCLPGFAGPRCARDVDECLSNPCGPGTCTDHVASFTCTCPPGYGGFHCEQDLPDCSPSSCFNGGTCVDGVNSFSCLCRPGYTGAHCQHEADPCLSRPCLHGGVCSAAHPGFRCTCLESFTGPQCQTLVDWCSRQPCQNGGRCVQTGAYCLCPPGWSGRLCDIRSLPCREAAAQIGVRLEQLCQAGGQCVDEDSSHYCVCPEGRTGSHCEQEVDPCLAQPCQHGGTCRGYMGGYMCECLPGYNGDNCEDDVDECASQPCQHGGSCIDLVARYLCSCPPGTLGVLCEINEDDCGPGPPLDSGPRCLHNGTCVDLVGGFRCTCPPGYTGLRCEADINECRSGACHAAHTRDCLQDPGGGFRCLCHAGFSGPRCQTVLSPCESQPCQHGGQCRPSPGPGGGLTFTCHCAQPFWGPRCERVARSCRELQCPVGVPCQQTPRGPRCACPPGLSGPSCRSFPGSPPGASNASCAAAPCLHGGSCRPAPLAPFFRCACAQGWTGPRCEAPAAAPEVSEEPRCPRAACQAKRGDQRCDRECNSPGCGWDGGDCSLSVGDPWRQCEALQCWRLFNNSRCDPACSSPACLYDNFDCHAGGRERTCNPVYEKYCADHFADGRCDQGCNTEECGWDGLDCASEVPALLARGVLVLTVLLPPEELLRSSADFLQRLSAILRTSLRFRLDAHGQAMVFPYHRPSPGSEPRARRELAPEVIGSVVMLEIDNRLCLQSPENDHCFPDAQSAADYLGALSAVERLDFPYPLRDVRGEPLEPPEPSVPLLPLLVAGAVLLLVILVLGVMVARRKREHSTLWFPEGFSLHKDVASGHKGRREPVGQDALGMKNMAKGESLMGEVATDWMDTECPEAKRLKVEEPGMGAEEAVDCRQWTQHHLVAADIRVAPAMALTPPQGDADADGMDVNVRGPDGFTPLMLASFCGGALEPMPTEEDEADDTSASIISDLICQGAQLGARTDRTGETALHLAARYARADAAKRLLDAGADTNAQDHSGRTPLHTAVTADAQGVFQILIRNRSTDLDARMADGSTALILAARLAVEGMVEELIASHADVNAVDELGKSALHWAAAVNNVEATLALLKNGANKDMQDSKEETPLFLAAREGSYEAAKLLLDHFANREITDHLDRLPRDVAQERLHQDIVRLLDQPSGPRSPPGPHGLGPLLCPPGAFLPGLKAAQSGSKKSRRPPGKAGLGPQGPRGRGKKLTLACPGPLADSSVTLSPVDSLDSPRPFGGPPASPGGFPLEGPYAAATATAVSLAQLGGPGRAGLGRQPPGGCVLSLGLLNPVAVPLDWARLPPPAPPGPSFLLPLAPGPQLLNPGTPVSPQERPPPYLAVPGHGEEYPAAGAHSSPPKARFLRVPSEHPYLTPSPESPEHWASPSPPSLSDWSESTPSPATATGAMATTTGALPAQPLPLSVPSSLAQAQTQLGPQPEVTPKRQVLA
The nature of assay [20]: probe aEGFR binding to arrayed compounds – biochemical, biotinylated probe, 635/667 nm fluorescence, primary screen (AID 1097).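 Also: probe is a biotinylated anti-EGFR antibody binding compounds printed on slides; score combines fluorescence near 667 nm and signal to noise of each spot.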 To be noted: small-molecule microarray, higher = more signal.

Values joined by “and” are separate entries in the source; they are usually repeats but may differ in a detail not shown here. Equal entries are not always repeated. Active and inactive are the calls of the source.

Pro-neuregulin-1, membrane-bound isoform (Homo sapiens), sequence (Q02297 whole entry, looked up, the tested form may be a part, canonical isoform): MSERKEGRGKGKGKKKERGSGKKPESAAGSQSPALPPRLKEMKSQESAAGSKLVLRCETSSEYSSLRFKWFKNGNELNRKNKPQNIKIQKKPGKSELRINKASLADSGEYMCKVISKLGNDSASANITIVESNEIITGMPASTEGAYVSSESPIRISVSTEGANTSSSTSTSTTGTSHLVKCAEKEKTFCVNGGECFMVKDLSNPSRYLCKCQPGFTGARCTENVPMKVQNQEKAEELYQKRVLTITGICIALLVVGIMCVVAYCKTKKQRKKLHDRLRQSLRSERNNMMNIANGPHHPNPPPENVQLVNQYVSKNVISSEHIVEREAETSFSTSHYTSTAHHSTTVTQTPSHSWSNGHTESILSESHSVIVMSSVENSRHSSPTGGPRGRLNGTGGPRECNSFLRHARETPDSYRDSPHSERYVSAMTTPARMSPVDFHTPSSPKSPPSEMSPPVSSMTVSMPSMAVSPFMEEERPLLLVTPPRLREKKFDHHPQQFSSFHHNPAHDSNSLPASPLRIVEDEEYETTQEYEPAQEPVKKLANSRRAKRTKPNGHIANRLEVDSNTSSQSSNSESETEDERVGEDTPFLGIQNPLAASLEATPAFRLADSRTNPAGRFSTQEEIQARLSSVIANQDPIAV

For the molecule `C[N+](C)(C)CCCCNC(=O)[C@H]1C[C@H]2C(=O)N[C@@H](CCCC[N+](C)(C)C)C(=O)N2[C@H]1c1ccc(O)cc1`, the composite z-score is -0.589 and -0.197 in [1]; 2 and 1.03 in assay [2]; -0.051 and -0.216 in assay [3]; 0.889 and 0.379 in assay [4]; 0.443 and -0.234 in [5]; 0.289 and -0.641 in assay [6]. Further, the composite z-score in [7] is 1.38 and 0.394; in assay [9], -0.142 and 0.287; in assay [10], 0.21 and -0.134; in [11], 1.54 and 1.55; in assay [15], -0.296 and -0.656; in assay [17], -0.171 and -0.214. Also, the composite z-score was 1.73 and 1.84 in assay [18]; 0.97 and 0.969 in assay [19]; 0.0338 and -0.127 in assay [20]. The z-score is 0.717 (inactive) and 0.376 (inactive) in assay [8]; 0.877 (inactive) and -0.0113 (inactive) in assay [12]; 0.565 (inactive) and 0.352 (inactive) in [13]; -1.16 (inactive) and -1.35 (inactive) in assay [14]; -0.118 (inactive) and 0.0161 (inactive) in assay [16].
Consider `C[C@@H](ON=C1[C@H]2CCn3c(=O)n(-c4ccccc4)c(=O)n3[C@H]2[C@H](O)[C@@H]2O[C@H]12)c1cn([C@H](CO)Cc2ccccc2)nn1`, for which the composite z-score was -0.289 in assay [1]; 0.316 in assay [2]; -0.113 in assay [3]; 0.449 in assay [4]; 0.308 in assay [5]; 0.11 in [6]. The composite z-score in assay [7] is 0.536; in assay [9], 0.0701; in assay [10], -0.64; in assay [11], 0.587; in [15], 0.61; in assay [17], -0.282. Further, the composite z-score in assay [18] was 0.557; in [19] it was 0.668; in [20], -0.194. Also, the z-score in assay [8] was 0.887 (inactive); in assay [12] it was -0.217 (inactive); in [13], -0.165 (inactive); in assay [14] it was 0.0121 (inactive); in assay [16], 0.381 (inactive).
In the case of `O=C(NN=C1C[C@@H](O)[C@@H](O)[C@@H]2[C@@H]3C(=O)N(Cc4ccc5c(c4)OCO5)C(=O)[C@@H]3CC[C@H]12)OCc1ccccc1`, the composite z-score was -0.196 in assay [1]; 1.64 in assay [2]; -0.025 in assay [3]; -0.348 in assay [4]; 0.64 in assay [5]; -1.21 in [6]. Besides, the composite z-score is -1.43 in assay [7]; 0.965 in [9]; -0.387 in assay [10]; 1.15 in [11]; -0.815 in [15]; -0.0047 in assay [17]. The figures for the composite z-score in assay [18], in assay [19] and in [20] were 0.707, -0.0259 and -0.0828, respectively. Also, the z-score in assay [8] was -0.0282 (inactive); in [12], 0.48 (inactive); in [13] it was -0.157 (inactive); in assay [14] it was 0.191 (inactive); in [16], 1.01 (inactive).
For the molecule `CCCCCN1CC=CC23O[C@@H]4C=CCCOC(=O)C4[C@H]2C(=O)N(C(C)CO)[C@@H]3C1=O` (stereo not given in full), the composite z-score in assay [1] was -1.32 and 1.66; in assay [2], 0.852 and -1.23; in [3], -0.0341 and -0.148; in assay [4], -0.202 and -0.431; in assay [5] it was -0.88 and -0.932; in assay [6] it was 1.03 and 1.11. Also, the composite z-score in assay [7] was 1.54 and 1.32; in [9], -0.678 and 0.24; in assay [10], -1.02 and -0.274; in [11], 0.432 and 0.967; in assay [15], 1.01 and 2.94; in [17], -0.401 and 0.157. Also, the composite z-score is 0.157 and 0.362 in assay [18]; 0.311 and 0.388 in assay [19]; -0.386 and -0.253 in assay [20]. For the same molecule, the z-score in assay [8] is 0.212 (inactive) and 0.0905 (inactive); in assay [12], -0.772 (inactive) and 0.61 (inactive); in assay [13] it was -0.328 (inactive) and 0.278 (inactive); in [14] it was -1.48 (inactive) and 0.779 (inactive); in [16], 1.78 (inactive) and 1.58 (inactive).
Take `C=CC[C@@H](O)c1ccc(O)c(F)c1`: the composite z-score in assay [1] is 1.77 and 0.459; in assay [2] it was 0.897 and -0.727; in assay [3], -0.0695 and -0.194; in assay [4], -0.03 and -1.69; in assay [5], -1.42 and -2.14; in [6], -0.627 and -0.0657. For the same molecule, the composite z-score is 0.684 and 0.704 in assay [7]; -0.922 and -0.799 in [9]; -0.132 and 0.0392 in assay [10]; -0.508 and -0.514 in assay [11]; -0.471 and -1.19 in assay [15]; -0.0329 and -0.0221 in assay [17]. The composite z-score is -2.36 and -0.702 in assay [18]; -1.4 and -0.883 in assay [19]; -0.384 and -0.381 in assay [20]. Besides, the z-score in assay [8] was 0.572 (inactive) and -1.4 (inactive); in assay [12] it was 0.442 (inactive) and -0.907 (inactive); in assay [13], -0.6 (inactive) and -1.52 (inactive); in assay [14], -0.389 (inactive) and -1.67 (inactive); in assay [16], 0.336 (inactive) and 1.94 (inactive).
Regarding `CCCNC(=O)OC[C@H]1O[C@H](CCON=C(C)CCC(=O)OC[C@H]2O[C@H](C#Cc3ccccc3)C=C[C@@H]2Oc2ccc(C)cc2)C=C[C@@H]1Oc1ccc(OC)cc1`, the composite z-score in assay [1] was 0.0836; in assay [2], -0.115; in assay [3], -0.124; in assay [4], -0.187; in [5], -0.0132; in [6], -0.21. The composite z-score in assay [7] is -0.861; in assay [9], -0.244; in [10] it was 1.27; in assay [11], -0.164; in [15] it was -0.575; in assay [17], -0.251. The figures for the composite z-score in assay [18], in [19] and in assay [20] were -0.346, -0.574 and -0.12, respectively. In addition, the z-score was 0.751 (inactive) in [8]; -0.142 (inactive) in [12]; -0.0152 (inactive) in [13]; 0.794 (inactive) in [14]; 0.165 (inactive) in assay [16].
Consider `C=CCN(C(=O)C(c1cccs1)N(CCOCCO)C(=O)/C=C\C(=O)O)C(C)(C)C` (stereo not given), for which the composite z-score is 0.982 and 1.01 in assay [1]; -0.718 and -0.131 in assay [2]; -0.228 and -0.192 in assay [3]; -0.708 and -0.376 in assay [4]; -1.28 and -1.44 in assay [5]; -0.395 and -0.988 in [6]. In addition, the composite z-score is 0.484 and 0.745 in [7]; -0.78 and -1.06 in [9]; -0.277 and -0.169 in assay [10]; -1.16 and -0.597 in assay [11]; -2.06 and 0.15 in assay [15]; -0.0674 and -0.167 in assay [17]. For the same molecule, the composite z-score was -1.85 and -2.31 in assay [18]; -1.9 and -0.936 in [19]; -0.277 and -0.339 in assay [20]. The z-score in [8] was -0.0773 (inactive) and -0.143 (inactive); in [12] it was 0.592 (inactive) and 0.385 (inactive); in assay [13], -1.35 (inactive) and -0.863 (inactive); in assay [14], 0.103 (inactive) and 0.0577 (inactive); in assay [16], 1.41 (inactive) and 0.711 (inactive).
For `CO[C@@H]1COC(=O)CC=C[C@H](C)COC(=O)[C@H](C)NC(=O)CC=C[C@H]1C`, the composite z-score was -0.563 in assay [1]; 1.75 in assay [2]; -0.203 in [3]; 0.126 in assay [4]; 0.269 in assay [5]; -0.557 in assay [6]. Besides, the composite z-score in [7] was -0.139; in assay [9], -0.118; in [10] it was 0.0505; in [11], 1.38; in [15], -0.654; in [17], -0.235. Moreover, the composite z-score in assay [18] is 1.68; in [19], 0.438; in assay [20], -0.157. Also, the z-score is -0.87 (inactive) in [8]; 1.19 (inactive) in assay [12]; 1.04 (inactive) in [13]; 1.25 (inactive) in assay [14]; 0.18 (inactive) in assay [16].

These data come from PubChem BioAssay.
